Results from PubChem BioAssay (NCATS).
Non-standard residues stand in square brackets, D forms with d. Residues, ends and D or L forms follow the SMILES beside them. *: point of attachment. Nva = CCC[C@H](N)C(=O)O; Cbz = O=C(OCc1ccccc1)*

Assay: High-throughput drug toxicity screening in the BPDCN cell line Gen2.2 (AID 1224824)
Conditions: Gen2.2 BPDCN cells; at 45.8 µM (top of the series) unless noted
Excerpt: Blastic plasmacytoid dendritic cell neoplasm (BPDCN) is a rare, aggressive and largely incurable hematologic malignancy originating from plasmacytoid dendritic cells (pDCs). Although an initial response to chemotherapy is common, BPDCN prognosis is extremely poor and most patients relapse with drug-resistant disease leading to a median overall survival of ~1 year after diagnosis. To explore novel potential therapeutic strategies in BPDCN, we performed a high-throughput drug toxicity screening in BPDCN cell liens, using of a library of 1,912 small molecules, enriched for compounds that are either approved or in early stages of development for cancer therapy.
A total of 500 exponentially growing Gen2.2 cells were seeded per well in 5 uL of media (RPMI + Glutamine, without phenol red plus10% FBS and 1X Pen/Strep) into 1536-well solid white high base tissue culture treated Greiner One Bio Plates (789173-F), using a multidrop combi dispenser and a small sterile cassette. Compounds and controls totaling 23nL per well (negative control DMSO and positive control 9.2 uM Bortezomib-final) were immediately added to the plates using a 1536 head pin tool from Kalypsys. The plates were then covered with stainless steel gasket lids from Kalypsys and incubated for 48 hours at 37C under 95% relative humidity with 5% CO2. After 48 hours, the plates were removed and allowed to reach room temperature before 3 uL of Cell Titer Glo reagent (Promega) were added using an Aurora Flying Reagent Dispenser Bioraptor. The plates were then spun at 1000 rpms to remove bubbles and incubated for 15 minutes at room temperature before reading on a ViewLux using a luminescent filter with a 10 second exposure. The relative luciferase units were used to calculated percent activity using DMSO as 100% and Bortezomib as 0%.
In the case of `CCOc1cc2c(c(F)c1OCC)C(=N)N(CC(=O)c1cc(N3CCOCC3)c(OC)c(C(C)(C)C)c1)C2`, the cell viability, % of control (lower = more cytotoxic) is reported as 4.1%.
For `NS(=O)(=O)OC[C@@H]1C[C@@H](n2ccc3c(N[C@H]4CCc5ccccc54)ncnc32)C[C@H]1O`, the cell viability, % of control (lower = more cytotoxic) was 6.59%.
With `CN(C)CC(=O)N1CCC(c2ccc(NC(=O)c3ncc(C#N)[nH]3)c(C3=CCCCC3)c2)CC1` the cell viability, % of control (lower = more cytotoxic) was 168%.
`CCc1cc(C(C)=NOCc2ccc(C3CCCCC3)c(C(F)(F)F)c2)ccc1CN1CC(C(=O)O)C1` showed a cell viability, % of control (lower = more cytotoxic) of 68%.
Compound `C=C1C(=CC=C2CCC[C@]3(C)[C@@H]([C@H](C)CCCC(C)(C)O)CC[C@@H]23)C[C@@H](O)C[C@@H]1O` has a cell viability, % of control (lower = more cytotoxic) of 20.5%.
For `CC(=O)OCC(=O)[C@@]12N=C(C)O[C@H]1C[C@H]1[C@@H]3CCC4=CC(=O)C=C[C@]4(C)[C@@H]3[C@@H](O)C[C@@]12C`, the cell viability, % of control (lower = more cytotoxic) was 94.7%.
`COc1cc(N2CCC(C(N)=O)CC2)ccc1Nc1nc(N)c(Cl)c(Nc2ccccc2S(=O)(=O)C(C)C)n1` showed a cell viability, % of control (lower = more cytotoxic) of 147%.
Compound `COc1cccc2c1C(=O)c1c(O)c3c(c(O)c1C2=O)C[C@@](O)(C(=O)CO)C[C@H]3O[C@H]1C[C@H](N)[C@H](O)[C@H](C)O1` has a cell viability, % of control (lower = more cytotoxic) of 6.45%.
With `CN(C)CCN1C(=O)c2cccc3cc(N)cc(c23)C1=O` the cell viability, % of control (lower = more cytotoxic) was 5.29%.
`C=CC(=O)N1CCc2ccc(-n3c(=O)ccc4cnc5ccc(-c6cnn(C)c6)cc5c43)cc21` gave a cell viability, % of control (lower = more cytotoxic) of 1.99%.
Work on `O=c1[nH]c(=O)n([C@H]2C[C@@H](O)[C@@H](CO)O2)cc1F` yielded a cell viability, % of control (lower = more cytotoxic) of 74.8%.
For `c1cc(CN2CCCNCCNCCCNCC2)ccc1CN1CCCNCCNCCCNCC1`, the cell viability, % of control (lower = more cytotoxic) was 133%.
In the case of `Cc1ccc(O)c(C(CCN(C(C)C)C(C)C)c2ccccc2)c1` (stereo not given), the cell viability, % of control (lower = more cytotoxic) is reported as 239%.
With `C=C1C[C@@]2(O)O[C@@]3(C[C@H]2C(C)C)[C@H](C)CC[C@H]13` the cell viability, % of control (lower = more cytotoxic) was 67.8%.
In the case of `CC(=O)N[C@H]1[C@@H]([C@H](O)[C@H](O)CO)OC(C(=O)O)=C[C@@H]1N=C(N)N`, the cell viability, % of control (lower = more cytotoxic) is reported as 114%.
`CC1(C)CC(O)CC(C)(C)N1[O]` gave a cell viability, % of control (lower = more cytotoxic) of 152%.
`COc1ccnc2[nH]cc(C(=O)C(=O)N3CCN(C(=O)c4ccccc4)C[C@@H]3C)c12` gave a cell viability, % of control (lower = more cytotoxic) of 172%.
In the case of `CC1=C(C(=O)Nc2cc3cn[nH]c3cc2F)C(c2ccc(Cl)cc2F)N=C(c2ccnc(Cl)c2)N1` (stereo not given), the cell viability, % of control (lower = more cytotoxic) is reported as 4.15%.
With `COc1ccc(S(=O)(=O)Nc2cc(-c3c(O)ccc4ccccc34)c(O)c3ccccc23)cc1` the cell viability, % of control (lower = more cytotoxic) was 5.48%.
`CC(=O)[C@]1(O)Cc2c(O)c3c(c(O)c2[C@@H](O[C@H]2C[C@H](N)[C@@H](O)[C@H](C)O2)C1)C(=O)c1ccccc1C3=O` gave a cell viability, % of control (lower = more cytotoxic) of 6.08%.
With `CC(C)Oc1ccc(C(=O)N[C@H](CNC(=O)CN(C)C)Cc2ccc(-c3cn4cccc([C@H](C)O)c4n3)cc2)cc1Cl` the cell viability, % of control (lower = more cytotoxic) was 61.2%.
Compound `COc1cc([C@@H]2c3cc4c(cc3[C@@H](O[C@@H]3O[C@@H]5CO[C@@H](c6cccs6)O[C@@H]5[C@H](O)[C@@H]3O)[C@H]3COC(=O)[C@H]23)OCO4)cc(OC)c1O` has a cell viability, % of control (lower = more cytotoxic) of 27.7%.
`CC(C)NC[C@@H](C(=O)N1CCN(c2ncnc3c2[C@H](C)C[C@H]3O)CC1)c1ccc(Cl)cc1` showed a cell viability, % of control (lower = more cytotoxic) of 1.71%.
`CNC(=O)c1cccc(-c2ccc3c(N4CCOC[C@H]4C)nc(N4CCOC[C@H]4C)nc3n2)c1` gave a cell viability, % of control (lower = more cytotoxic) of 20.8%.
Work on `C#C[C@]1(O)CC[C@@H]2[C@@H]3CCc4cc(O)ccc4[C@H]3CC[C@@]21C` yielded a cell viability, % of control (lower = more cytotoxic) of 67.3%.
Work on `C[C@H](NCc1ccc(OCc2cccc(F)c2)cc1)C(N)=O` yielded a cell viability, % of control (lower = more cytotoxic) of 13.6%.
For `CC(=O)SCC(Cc1ccccc1)C(=O)NCC(=O)OCc1ccccc1` (stereo not given), the cell viability, % of control (lower = more cytotoxic) was 5.18%.
`CCC[C@@H](C=O)NC(=O)[C@H](CC(C)C)NC(=O)[C@H](CC(C)C)NC(=O)OCc1ccccc1` (Cbz-Leu-Leu-[Nva]-aldehyde) showed a cell viability, % of control (lower = more cytotoxic) of 10.9%.
Work on `CC(=O)N[C@@H]1[C@H](O[C@@H]2c3ccc(c(Cl)c3)Oc3cc4cc(c3O[C@H]3O[C@H](CO)[C@@H](O)[C@H](O)[C@H]3NC(=O)CCCCCCCC(C)C)Oc3ccc(cc3Cl)C[C@H]3NC(=O)[C@H](N)c5ccc(O)c(c5)Oc5cc(O)cc(c5)[C@H](NC3=O)C(=O)N[C@H]4C(=O)N[C@H]3C(=O)N[C@@H]2C(=O)N[C@@H](C(=O)O)c2cc(O)cc(O[C@H]4O[C@H](CO)[C@@H](O)[C@H](O)[C@H]4O)c2-c2cc3ccc2O)O[C@H](CO)[C@@H](O)[C@@H]1O` yielded a cell viability, % of control (lower = more cytotoxic) of 82.7%.
`CC(C)C[C@H](NC(=O)CNC(=O)c1cc(Cl)ccc1Cl)B1OC(=O)CC(CC(=O)O)(C(=O)O)O1` (stereo not given in full) showed a cell viability, % of control (lower = more cytotoxic) of 4.85%.
With `O=C(O)CCCCCC(=O)NN=C1CCCC1` the cell viability, % of control (lower = more cytotoxic) was 141%.
With `CCCCCCCCc1ccc(CCC(N)(CO)CO)cc1` the cell viability, % of control (lower = more cytotoxic) was 4.54%.
`Cc1cc(Nc2ncc3c(n2)N(C)C(=O)N(c2cc(NC(=O)c4cccc(C(F)(F)F)c4)ccc2C)C3)n(C)n1` gave a cell viability, % of control (lower = more cytotoxic) of 11.1%.
For `c1cncc(CN2CCC(n3ncc4c(N5CCOCC5)nc(-c5ccc6[nH]ccc6c5)nc43)CC2)c1`, the cell viability, % of control (lower = more cytotoxic) was 12.4%.
`Nc1ccn(C[C@@H](CO)OCP(=O)(O)O)c(=O)n1` gave a cell viability, % of control (lower = more cytotoxic) of 138% [at 23.2 µM].
For `C[C@@]12C[C@@]3(O)O[C@@H](O1)[C@]1(COC(=O)c4ccccc4)[C@@H]3C[C@@]12O[C@@H]1O[C@H](CO)[C@@H](O)[C@H](O)[C@@H]1O`, the cell viability, % of control (lower = more cytotoxic) was 109%.
Work on `O=C(O)C[C@H](O)C[C@H](O)C=Cc1c(C2CC2)nc2ccccc2c1-c1ccc(F)cc1` yielded a cell viability, % of control (lower = more cytotoxic) of 4.71%.
In the case of `Nc1nc(=O)n([C@H]2C[C@H](O)[C@@H](CO)O2)cc1F`, the cell viability, % of control (lower = more cytotoxic) is reported as 190%.
`CCc1nc(-c2cccc(C)c2)c(-c2ccnc(NC(=O)c3ccccc3)c2)s1` showed a cell viability, % of control (lower = more cytotoxic) of 229%.
For `CCN(CC)CCCCNc1ncc2c(n1)N(C)C(=O)N(c1c(Cl)c(OC)cc(OC)c1Cl)C2`, the cell viability, % of control (lower = more cytotoxic) was 138%.
